Shown are actives, neighbours in structure and some others; about 6.9% of the full set was active somewhere.
ASM inhibitor = inhibitors of human secretory acid sphingomyelinase; placental ASM, HMU-PC fluorogenic substrate, 60 min; P17405; Potency, µM (titrated, usually from 57.5 µM), without a hit: at the top dose activity change, negative = inhibition, hits mostly inhibitors; 0.006% of 340,000 active; also: potency is read from the fitted curve at half-maximal effect
Target sequence (P17405 47-631 limits assumed): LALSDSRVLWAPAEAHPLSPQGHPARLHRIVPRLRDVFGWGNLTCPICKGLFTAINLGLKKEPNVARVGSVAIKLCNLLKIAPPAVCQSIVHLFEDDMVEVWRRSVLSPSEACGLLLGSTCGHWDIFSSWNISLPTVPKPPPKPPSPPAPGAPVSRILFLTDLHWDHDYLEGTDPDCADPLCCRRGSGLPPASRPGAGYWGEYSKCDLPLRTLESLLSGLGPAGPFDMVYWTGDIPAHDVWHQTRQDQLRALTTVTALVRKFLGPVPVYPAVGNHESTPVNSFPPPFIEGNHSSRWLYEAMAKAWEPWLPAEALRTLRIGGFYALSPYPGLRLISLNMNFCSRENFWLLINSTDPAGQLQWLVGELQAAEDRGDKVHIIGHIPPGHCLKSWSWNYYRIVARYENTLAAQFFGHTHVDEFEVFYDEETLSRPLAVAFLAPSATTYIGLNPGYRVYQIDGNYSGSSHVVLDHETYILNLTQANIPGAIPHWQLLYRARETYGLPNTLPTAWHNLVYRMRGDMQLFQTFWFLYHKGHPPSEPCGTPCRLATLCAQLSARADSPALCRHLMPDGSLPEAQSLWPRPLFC
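HMU-PC0 cleavage (9 uM final) by human placental ASM, 60 min at 37 °C following 10 min compound exposure at RT; stopped at pH 10, fluorescence Ex 386/Em 447 nm.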
Giardia killer = Giardia lamblia killing; AID 540267; Giardia lamblia trophozoite viability; 0.15% of 340,000 active; activity change, % at 7.66 µM, hits read low; in the data active = activity change below about -80%; inconclusive = between about -30% and that limit;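 also: parasites exposed to compound for two days anaerobically before the ATP read; % is scaled to controls: 0 for no effect and ±100 for the full control effect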
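Each well holds 100 Giardia trophozoites and compound. After two days (48 hrs) at 37 deg C in anaerobic conditions, ATP is quantified by luminescence.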
MCF10A rerep = induces DNA re-replication in MCF 10a normal breast cells. MCF 10A DNA re-replication, Hoechst nuclear intensity, 48 h. Potency, µM (top dose mostly 46.1 µM), inactives show at the top dose activity, positive = re-replication, actives largely listed as activators. 2.9% of 350,000 active; also: potency is read from the fitted curve at half-maximal effect; % of control where 0% means no effect; nearly all actives have a fitted effect of over 50% in size
KB-V1 MDR tox = KB-V1 MDR subline cytotoxicity; KB-V1 MDR cells viability, CellTiter-Glo, 72 h; Potency, µM (titrated, usually from 46.1 µM), usual class: cytotoxic; 3.4% of 400,000 active; AID 1347076; also: potency is read from the fitted curve at half-maximal effect; % is scaled to controls: 0 for no effect and ±100 for the full control effect; nearly all actives have a fitted effect of over 60% in size
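Cytotoxicity via CellTiter-Glo luminescence after 72 h compound exposure at 37 degrees C. Cells: drug-selected KB-V1 line, DMEM phenol-red free plus 10% FBS. Compounds tested at multiple concentrations; normalized data fitted to concentration-effect curves.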
KB-3-1 cytotox = KB-3-1 parental cell cytotoxicity | KB-3-1 viability, CellTiter-Glo ATP luminescence, 72 h | 1.4% of 400,000 active | Potency, µM (highest dose often 46.1 µM), hits mostly cytotoxic; also: potency is read from the fitted curve at half-maximal effect; % is scaled to controls: 0 for no effect and ±100 for the full control effect; nearly all actives have a fitted effect of over 60% in size
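Cells are dispensed, compounds pinned in, plates held at 37 °C for 72 h, then CellTiter-Glo is added and luminescence read after 10 minutes. Cell line: parental KB-3-1 in phenol-red-free DMEM, 10% FBS.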
SW480 rerep = induces DNA re-replication in SW480 colon adenocarcinoma cells | 1.8% of 340,000 active | SW480 DNA re-replication, Hoechst DNA content imaging, 48 h | Potency, µM (doses to about 46.1 µM), inactives show at the top dose re-replication activation, most hits filed as activators; also: potency is read from the fitted curve at half-maximal effect; % of control where 0% means no effect; nearly all actives have a fitted effect of over 55% in size
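Cells (250 per well) received 23 nL compound or DMSO by pin tool and were kept 48 hr at 37 C, 5% CO2. Nuclei were then stained with Hoechst for 40 min and scanned for DNA content.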
Active calls of the source: *; i = inactive; u = inconclusive; x = no result given; ! = not confirmed by another sample; [ ] = remark or other dose. Unless noted, calls follow the shape of the dose curve; as a rule, active = well fitted curve in the direction sought with a large enough effect; inconclusive = small, poorly fitted or top-dose-only effect, or another doubt; inactive = no such curve, though single readings can be large; an effect the other way counts as inactive or inconclusive.

SMILES	ASM inhibitor	Giardia killer	MCF10A rerep	KB-V1 MDR tox	KB-3-1 cytotox	SW480 rerep
CCOC(=O)c1cc(C#N)c(N2CCN(c3ccc(OC)cc3)CC2)[nH]c1=O	-4%	12	-4%	i	i	0%
CCN(c1ccccc1)S(=O)(=O)c1ccc(NC(=O)c2cc(=O)c3cc(C)cc(C)c3o2)cc1	x	x	x	i	i	x
CC(C)OC(=O)CSc1nnc(-c2ccccn2)n1-c1ccccc1	2%	28	2%	i	i	-7%
COc1ccc(NC(=O)C2Cc3c(-c4ccc(NC(C)=O)cc4)ccnc3O2)cn1 (configuration not stated)	x	x	x	u	10µM*	x
O=C(O)CNS(=O)(=O)c1cccc(Cl)c1	3%	-5	2%	i	i	-7%
c1ccc(CSc2nnc(NC3CCCCC3)s2)cc1	x	x	x	i	i	x
CC(C)(C)c1ccc(SC2=C[C@@]3(O)CC[C@@H](O)[C@@](Sc4ccc(C(C)(C)C)cc4)(C2=O)[C@H]3O)cc1	x	x	x	13µM*	u	x
Cc1ccc2c(=O)n3c(nc2c1)C(Cc1ccc(O)cc1)NC(=O)c1cc2ccccc2cc1-3 (configuration not stated)	x	x	x	u	16µM*	x
Fc1ccc(CSc2nncn3c2cc2occc23)c(Cl)c1	x	x	x	i	i	x
Cc1ccc(-c2c(C(=O)NCc3ccc(F)cc3)oc(=O)c3ccccc23)cc1	-3%	-7	9%	16µM*!	i	0%
CCOc1ccccc1/C=N/NC(=O)c1c(C)nc2ccc(Br)cn12	10%	18	-7%	i	i	-1%
Cc1nn(C)c2c1c(C(F)(F)F)cc(=O)n2CC(=O)N1CCCCC1	x	x	x	i	i	x
O=C(Cn1c(COc2ccccc2)nc2ccccc21)Nc1cc(Cl)cc(Cl)c1	-1%	u	12µM*	i	i	-2%
Nc1c(C(=O)OCC2CCCO2)c2nc3ccccc3nc2n1-c1ccc2c(c1)OCCO2 (configuration not stated)	i	7	u	i	i	2%
O=C(c1ccc(F)cc1)C1CCN(Cc2ccccc2F)CC1	x	x	x	i	i	x
CC1CC1c1ccc(/C=C(\C#N)C(=O)Nc2ccc(Cl)cc2Cl)o1 (configuration not stated)	30%	3	16µM*	u	i	x
COc1ccc(CCCc2nnc(SCC(=O)Nc3cc(F)ccc3C)o2)cc1	x	x	x	i	i	x
Cc1ccc(-c2cc(C(=O)NCCc3ccccc3)c3ccccc3n2)cc1C	x	x	x	i	i	x
CC(=O)N1N=C(c2ccco2)CC1c1ccco1 (configuration not stated)	3%	9	1%	i	i	-2%
COC(=O)C(CC(C)C)NS(=O)(=O)c1ccccc1Br (configuration not stated)	x	-4	x	x	x	x
COc1nn(CC(=O)N2N=C(C(F)F)CC2(O)C(F)F)cc1[N+](=O)[O-] (configuration not stated)	1%	15	3%	i	i	-9%
CN(Cc1ccccc1)C(=O)CC(c1ccccc1)c1cc(Cl)ccc1O (configuration not stated)	-2%	7	u	13µM*	u	u
CC(C)c1ccc2[nH]c(O)c(N=NC(=S)NCCc3ccccc3)c2c1	u	-25	u	i	u	-9%
CN(C)[C@H]1N(C(=O)c2ccc(Br)cc2)N=C2c3ccccc3S(=O)(=O)N21	0%	17	3%	8.2µM*	i	-3%
O=C(COc1cccc(NC(=O)c2cccs2)c1)c1ccc(F)cc1	-1%	-2	u	7.3µM*	i	0%
SMILES	ASM inhibitor	Giardia killer	MCF10A rerep	KB-V1 MDR tox	KB-3-1 cytotox	SW480 rerep
Cc1ccc(S(=O)(=O)N2CCOCC2)cc1-c1n[nH]c(=S)n1-c1ccccc1	4%	0	-2%	u	i	-11%
Cc1cc(=O)[nH]c(N=N/C(=N/Nc2ccccc2C)c2ccccc2)n1	-1%	-23	19%	i	4.6µM*	5.2µM*
CC(C)Cn1c(SCC(=O)NC2CC2)nc2ccccc21	x	x	x	u	i	x
COc1ccc(NS(=O)(=O)c2cccc(NC(=O)CCC(=O)c3ccc(Cl)cc3)c2)cc1	-17%	-8	u	18µM*	i	9%
FC(F)(F)c1cccc(CN2CCC(c3cc(-c4cccs4)n[nH]3)CC2)c1	6%	7	13µM*	u	u	u
COC(=O)N/N=C/c1ccc(-c2ccccc2Cl)o1	-2%	-3	1%	6.5µM*	u	-7%
Cc1cccc2cc3c(N)c(C#N)sc3nc12	-30%	3	u	1.5µM*	u	u
Cc1cc(N2C(=O)[C@@H]3[C@H](C2=O)[C@@H]2C[C@H]3C(Br)C2Br)no1 (some centres not stated)	0%	3	-2%	i	i	-17%
Fc1ccc(Nc2nc(NCc3ccco3)c3ccccc3n2)cc1	-2%	26	u	18µM*	u	u
N#CC1C=Cc2ccccc2N1C(=O)c1ccccc1 (configuration not stated)	-1%	-29	14%	i	i	15%
N#CC1=C(N)Oc2c(oc(CO)cc2=O)C1c1ccccc1[N+](=O)[O-] (configuration not stated)	25%	-6	u	i	i	5.8µM*
Cn1cccc1Cc1nnc(SCC(=O)N2CCc3ccccc32)n1-c1ccc(F)cc1	-5%	-2	4%	i	i	2%
Cc1cc(C)c(C#N)c(SCc2nnc(-c3ccccc3)o2)n1	24%	-12	2.6µM*	3.7µM*	i	8.2µM*
CCOc1ncccc1C(=O)NCc1ccc(C)cc1	2%	1	u	18µM*	i	-82%
CC(C)(C)C(=O)Nc1ccc(Sc2ccc([N+](=O)[O-])cc2)cc1	-9%	2	u	21µM*	i	23%
CCCCN(CCCC)C(=O)CN(C)S(=O)(=O)c1ccc2c(c1)n(C)c(=O)c(=O)n2C	6%	5	-8%	12µM*	i	-5%
COc1ccc(N2CCN(C(=O)CCNS(=O)(=O)c3ccc(Br)s3)CC2)cc1	-3%	0	3%	13µM*	u	-5%
CCOC(=O)C1=C(CC)Nc2ccccc2N=C1NC(=O)c1oc2ccccc2c1C	-5%	-2	u	u	i	20%
C/C(=N\NC(=O)c1nnn(-c2nonc2N)c1CSc1ccc(Cl)cc1)c1ccco1	-8%	-9	-15%	i	i	-2%

High-throughput results from PubChem.
